# PMC7862700, “An all-to-all approach to the identification of sequence-specific readers for epigenetic DNA modifications on cytosine”
# Columns and labels:
# Assay in all cases: DAPPL (digital affinity profiling via proximity ligation, sequencing); 10 mM Tris-HCl pH 7.5, 50 mM NaCl, 1 mM DTT, 4% glycerol, room temperature, 30 min; GST-TFs on glutathione beads, 16-mer random dsDNA library, 0.1% formaldehyde crosslink after washing; high values mean tight binding
# Settings in all cases: protein: recombinant; tags: N-terminal GST; dsDNA, one strand shown
# ETV5 = ETV5 (Homo sapiens, UniProt P41161 1-510)
# Sequence of ETV5 (P41161 whole entry, the tested form may be a part): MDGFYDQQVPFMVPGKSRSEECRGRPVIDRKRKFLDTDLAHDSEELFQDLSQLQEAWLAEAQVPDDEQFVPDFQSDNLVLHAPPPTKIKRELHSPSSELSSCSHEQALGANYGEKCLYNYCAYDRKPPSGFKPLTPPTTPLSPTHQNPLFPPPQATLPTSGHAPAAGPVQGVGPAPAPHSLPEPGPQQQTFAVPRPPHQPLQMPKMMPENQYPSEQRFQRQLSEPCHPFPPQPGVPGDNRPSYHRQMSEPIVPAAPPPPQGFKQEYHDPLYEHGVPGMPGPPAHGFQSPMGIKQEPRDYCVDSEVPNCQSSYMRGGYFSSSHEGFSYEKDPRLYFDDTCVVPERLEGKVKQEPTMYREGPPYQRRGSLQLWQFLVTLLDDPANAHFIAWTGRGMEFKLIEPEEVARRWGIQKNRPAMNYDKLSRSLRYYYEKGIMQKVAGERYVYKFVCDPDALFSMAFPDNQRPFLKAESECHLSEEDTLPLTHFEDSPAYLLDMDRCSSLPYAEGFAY
# Summary of the method: (§1)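 Yeast served to express human transcription factors as GST fusions, which were then captured on glutathione beads and labelled with DNA barcodes. Pooled with a tag-only sample, they were incubated with 200 nmole of a 16-mer random double-stranded DNA library for 30 min at room temperature in Tris/NaCl/DTT/glycerol buffer, washed, crosslinked with 0.1% formaldehyde, ligated by proximity, amplified by PCR and sequenced. Dividing each hexamer's read frequency for a factor by its frequency for the tag-only sample gives the binding signal.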
# SPIC = molecular target: T1, SPIC (Homo sapiens, UniProt Q8N5J4 1-248)
# T1 sequence: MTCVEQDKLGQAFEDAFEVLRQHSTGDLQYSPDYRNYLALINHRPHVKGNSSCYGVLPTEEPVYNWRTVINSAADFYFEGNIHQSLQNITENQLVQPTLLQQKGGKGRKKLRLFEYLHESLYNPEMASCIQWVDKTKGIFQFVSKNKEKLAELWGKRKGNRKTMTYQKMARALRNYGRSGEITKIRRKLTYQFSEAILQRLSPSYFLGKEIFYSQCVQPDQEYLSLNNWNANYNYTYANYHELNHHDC
# Summary of the method: as §1
# ELF4 = ELF4 (Homo sapiens, UniProt Q99607 1-663)
# Sequence of ELF4 (Q99607 whole entry): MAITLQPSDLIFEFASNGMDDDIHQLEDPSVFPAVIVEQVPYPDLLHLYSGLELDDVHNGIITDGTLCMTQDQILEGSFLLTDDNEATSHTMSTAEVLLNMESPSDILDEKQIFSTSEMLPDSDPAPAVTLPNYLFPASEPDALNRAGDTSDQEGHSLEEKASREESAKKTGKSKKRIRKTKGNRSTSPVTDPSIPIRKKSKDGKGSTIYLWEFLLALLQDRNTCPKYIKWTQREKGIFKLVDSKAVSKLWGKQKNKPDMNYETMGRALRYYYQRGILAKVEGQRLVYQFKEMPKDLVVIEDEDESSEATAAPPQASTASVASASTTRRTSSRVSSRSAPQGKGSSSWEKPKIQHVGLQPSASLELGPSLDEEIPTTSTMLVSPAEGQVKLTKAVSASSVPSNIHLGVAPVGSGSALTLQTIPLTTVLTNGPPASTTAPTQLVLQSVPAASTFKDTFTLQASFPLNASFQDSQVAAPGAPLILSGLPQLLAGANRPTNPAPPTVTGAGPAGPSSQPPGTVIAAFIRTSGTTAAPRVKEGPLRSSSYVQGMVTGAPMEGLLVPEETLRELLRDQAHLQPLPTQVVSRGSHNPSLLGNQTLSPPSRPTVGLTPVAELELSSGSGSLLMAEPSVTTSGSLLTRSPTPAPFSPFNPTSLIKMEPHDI
# Summary of the method: as §1
# ELK4 = molecular target: T2, ELK4 (Homo sapiens, UniProt P28324-2 1-405)
# T2 sequence: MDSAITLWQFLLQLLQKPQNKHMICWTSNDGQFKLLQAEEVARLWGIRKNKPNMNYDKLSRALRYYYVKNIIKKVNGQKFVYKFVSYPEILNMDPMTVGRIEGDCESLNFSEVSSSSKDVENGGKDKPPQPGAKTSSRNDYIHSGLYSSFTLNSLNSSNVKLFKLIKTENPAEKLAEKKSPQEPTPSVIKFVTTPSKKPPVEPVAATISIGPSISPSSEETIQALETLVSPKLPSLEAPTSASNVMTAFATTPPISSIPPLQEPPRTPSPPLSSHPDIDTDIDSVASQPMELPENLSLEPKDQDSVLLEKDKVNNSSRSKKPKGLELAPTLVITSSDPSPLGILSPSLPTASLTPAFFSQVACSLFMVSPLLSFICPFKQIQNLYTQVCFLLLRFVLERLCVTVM
# Summary of the method: as §1
# ETV2 = molecular target: T3, ETV2 (Homo sapiens, UniProt O00321 1-342)
# T3 sequence: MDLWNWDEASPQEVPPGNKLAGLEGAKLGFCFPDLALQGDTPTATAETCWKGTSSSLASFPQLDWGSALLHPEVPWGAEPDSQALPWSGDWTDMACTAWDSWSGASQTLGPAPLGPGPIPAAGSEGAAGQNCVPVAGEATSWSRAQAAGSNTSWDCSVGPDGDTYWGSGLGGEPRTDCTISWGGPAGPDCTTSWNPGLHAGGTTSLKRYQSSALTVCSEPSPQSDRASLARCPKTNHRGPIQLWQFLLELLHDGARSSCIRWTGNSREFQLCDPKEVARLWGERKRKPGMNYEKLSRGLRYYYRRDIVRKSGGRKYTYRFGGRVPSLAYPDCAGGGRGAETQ
# Summary of the method: as §1
# ELF3 = molecular target: T4, ELF3 (Homo sapiens, UniProt P78545 1-371)
# T4 sequence: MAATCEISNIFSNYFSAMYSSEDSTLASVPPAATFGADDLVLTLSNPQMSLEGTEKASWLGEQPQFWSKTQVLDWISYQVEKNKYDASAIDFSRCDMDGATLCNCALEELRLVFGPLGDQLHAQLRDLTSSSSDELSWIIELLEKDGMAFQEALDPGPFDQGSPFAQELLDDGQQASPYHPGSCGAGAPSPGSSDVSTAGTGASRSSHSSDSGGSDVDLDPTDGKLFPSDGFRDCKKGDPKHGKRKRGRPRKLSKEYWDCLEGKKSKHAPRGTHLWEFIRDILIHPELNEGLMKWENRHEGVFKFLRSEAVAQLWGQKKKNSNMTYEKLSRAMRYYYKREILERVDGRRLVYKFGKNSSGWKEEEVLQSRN
# Summary of the method: as §1
# ETV1 = ETV1 (Homo sapiens, UniProt P50549 1-477)
# Sequence of ETV1 (P50549 whole entry): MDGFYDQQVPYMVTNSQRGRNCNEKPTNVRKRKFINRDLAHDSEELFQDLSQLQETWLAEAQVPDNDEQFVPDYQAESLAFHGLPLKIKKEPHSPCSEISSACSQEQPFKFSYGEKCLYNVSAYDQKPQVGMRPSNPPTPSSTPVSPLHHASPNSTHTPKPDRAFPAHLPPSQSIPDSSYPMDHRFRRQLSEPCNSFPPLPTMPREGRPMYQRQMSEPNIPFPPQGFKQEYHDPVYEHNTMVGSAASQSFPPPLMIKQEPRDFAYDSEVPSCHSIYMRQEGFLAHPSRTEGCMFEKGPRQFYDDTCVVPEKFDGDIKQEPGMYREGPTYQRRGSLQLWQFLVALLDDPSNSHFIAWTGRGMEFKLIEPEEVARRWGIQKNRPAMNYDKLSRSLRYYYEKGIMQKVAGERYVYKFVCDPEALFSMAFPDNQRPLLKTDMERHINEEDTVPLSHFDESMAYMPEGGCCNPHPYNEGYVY
# Summary of the method: as §1
# ERF = molecular target: T5, ERF (Homo sapiens, UniProt P50548 1-548)
# T5 sequence: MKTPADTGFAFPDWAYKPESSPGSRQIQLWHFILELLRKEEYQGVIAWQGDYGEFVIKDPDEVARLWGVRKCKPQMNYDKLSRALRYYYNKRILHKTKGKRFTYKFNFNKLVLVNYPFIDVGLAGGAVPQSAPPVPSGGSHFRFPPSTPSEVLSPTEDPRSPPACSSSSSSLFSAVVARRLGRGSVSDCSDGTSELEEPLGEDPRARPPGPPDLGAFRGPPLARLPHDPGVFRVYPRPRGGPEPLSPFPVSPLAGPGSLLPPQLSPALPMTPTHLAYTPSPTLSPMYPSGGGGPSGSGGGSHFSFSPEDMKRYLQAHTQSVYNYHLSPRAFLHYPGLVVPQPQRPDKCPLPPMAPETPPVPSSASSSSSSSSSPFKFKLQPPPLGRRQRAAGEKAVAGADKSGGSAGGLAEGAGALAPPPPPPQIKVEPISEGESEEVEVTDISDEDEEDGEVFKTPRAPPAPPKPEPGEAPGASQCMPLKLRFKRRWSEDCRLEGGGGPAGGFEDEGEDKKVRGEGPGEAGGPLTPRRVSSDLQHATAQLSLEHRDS
# Summary of the method: as §1
# ETS2 = molecular target: T6, ETS2 (Homo sapiens, UniProt P15036 1-469)
# T6 sequence: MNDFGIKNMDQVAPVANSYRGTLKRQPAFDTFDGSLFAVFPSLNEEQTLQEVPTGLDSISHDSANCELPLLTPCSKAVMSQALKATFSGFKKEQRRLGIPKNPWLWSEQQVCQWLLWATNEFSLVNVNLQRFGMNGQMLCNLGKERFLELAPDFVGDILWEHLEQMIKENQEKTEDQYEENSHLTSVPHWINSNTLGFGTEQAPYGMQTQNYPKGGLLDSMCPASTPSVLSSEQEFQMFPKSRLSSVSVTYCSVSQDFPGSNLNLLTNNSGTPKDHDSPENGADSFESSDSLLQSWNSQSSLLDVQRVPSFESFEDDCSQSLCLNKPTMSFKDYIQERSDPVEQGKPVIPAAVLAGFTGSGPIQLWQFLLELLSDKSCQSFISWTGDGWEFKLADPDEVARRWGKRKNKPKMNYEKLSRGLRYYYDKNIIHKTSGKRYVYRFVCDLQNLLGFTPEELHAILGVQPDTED
# Summary of the method: as §1
# SPDEF = molecular target: T7, SPDEF (Homo sapiens, UniProt O95238 1-335)
# T7 sequence: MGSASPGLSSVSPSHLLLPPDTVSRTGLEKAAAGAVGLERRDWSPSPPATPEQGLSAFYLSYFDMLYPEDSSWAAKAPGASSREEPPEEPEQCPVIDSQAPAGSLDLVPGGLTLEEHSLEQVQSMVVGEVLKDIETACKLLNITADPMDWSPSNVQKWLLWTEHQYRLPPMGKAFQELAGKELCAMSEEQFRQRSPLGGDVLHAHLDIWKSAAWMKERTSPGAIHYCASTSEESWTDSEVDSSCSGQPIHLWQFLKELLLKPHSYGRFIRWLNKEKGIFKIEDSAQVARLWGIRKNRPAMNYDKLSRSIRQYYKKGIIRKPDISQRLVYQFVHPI
# Summary of the method: as §1
# ETV7 = molecular target: T8, ETV7 (Homo sapiens, UniProt Q9Y603 1-341)
# T8 sequence: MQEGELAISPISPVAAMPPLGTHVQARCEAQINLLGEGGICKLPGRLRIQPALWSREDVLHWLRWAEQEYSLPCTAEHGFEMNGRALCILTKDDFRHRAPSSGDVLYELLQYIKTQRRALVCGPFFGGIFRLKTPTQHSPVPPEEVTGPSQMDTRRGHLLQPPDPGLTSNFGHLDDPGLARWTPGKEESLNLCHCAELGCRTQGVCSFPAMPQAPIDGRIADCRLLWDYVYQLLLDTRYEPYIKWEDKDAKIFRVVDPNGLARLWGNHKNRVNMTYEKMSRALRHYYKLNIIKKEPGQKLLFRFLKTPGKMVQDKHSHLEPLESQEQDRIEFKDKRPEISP
# Summary of the method: as §1
# ETV3 = molecular target: T9, ETV3 (Homo sapiens, UniProt P41162-2 1-143)
# T9 sequence: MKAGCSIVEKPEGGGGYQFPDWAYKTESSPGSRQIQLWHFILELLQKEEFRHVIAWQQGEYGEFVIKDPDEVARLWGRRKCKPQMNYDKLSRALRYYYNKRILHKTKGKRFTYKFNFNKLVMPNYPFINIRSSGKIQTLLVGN
# Summary of the method: as §1
# ETV6 = ETV6 (Homo sapiens, UniProt P41212 1-452)
# Sequence of ETV6 (P41212 whole entry): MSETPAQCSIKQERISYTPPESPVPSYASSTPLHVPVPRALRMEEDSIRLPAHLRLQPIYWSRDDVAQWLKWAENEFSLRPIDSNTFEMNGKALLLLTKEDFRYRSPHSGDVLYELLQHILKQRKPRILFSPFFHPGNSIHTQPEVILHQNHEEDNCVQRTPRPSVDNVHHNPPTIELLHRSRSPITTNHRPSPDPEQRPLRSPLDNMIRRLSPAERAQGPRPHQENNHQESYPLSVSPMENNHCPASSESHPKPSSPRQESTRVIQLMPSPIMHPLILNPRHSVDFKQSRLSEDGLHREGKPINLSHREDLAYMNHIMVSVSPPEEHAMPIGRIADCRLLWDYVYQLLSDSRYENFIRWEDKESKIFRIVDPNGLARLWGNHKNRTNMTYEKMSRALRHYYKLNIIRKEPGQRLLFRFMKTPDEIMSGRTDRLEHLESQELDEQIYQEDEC
# Summary of the method: as §1
# FEV = molecular target: T10, FEV (Homo sapiens, UniProt Q99581 1-238)
# T10 sequence: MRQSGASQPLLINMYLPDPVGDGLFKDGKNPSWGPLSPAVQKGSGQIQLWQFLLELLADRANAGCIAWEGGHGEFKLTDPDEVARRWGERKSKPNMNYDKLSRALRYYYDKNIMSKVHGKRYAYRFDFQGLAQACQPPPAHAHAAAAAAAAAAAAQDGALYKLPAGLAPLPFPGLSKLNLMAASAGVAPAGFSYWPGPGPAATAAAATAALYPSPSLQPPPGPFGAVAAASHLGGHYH
# Summary of the method: as §1
# ETV3L = molecular target: T11, ETV3L (Homo sapiens, UniProt Q6ZN32 1-361)
# T11 sequence: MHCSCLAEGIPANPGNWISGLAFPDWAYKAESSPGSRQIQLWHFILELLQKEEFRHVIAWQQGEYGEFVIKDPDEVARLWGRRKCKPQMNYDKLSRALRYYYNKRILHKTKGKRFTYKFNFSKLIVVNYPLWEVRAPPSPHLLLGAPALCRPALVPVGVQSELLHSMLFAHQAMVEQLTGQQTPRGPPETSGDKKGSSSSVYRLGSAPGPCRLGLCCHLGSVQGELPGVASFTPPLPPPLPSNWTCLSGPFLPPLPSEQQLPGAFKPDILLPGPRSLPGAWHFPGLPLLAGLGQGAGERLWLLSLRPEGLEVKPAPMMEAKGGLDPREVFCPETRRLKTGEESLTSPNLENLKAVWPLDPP
# Summary of the method: as §1
# ELF5 = molecular target: T12, ELF5 (Homo sapiens, UniProt Q9UKW6-2 1-255)
# T12 sequence: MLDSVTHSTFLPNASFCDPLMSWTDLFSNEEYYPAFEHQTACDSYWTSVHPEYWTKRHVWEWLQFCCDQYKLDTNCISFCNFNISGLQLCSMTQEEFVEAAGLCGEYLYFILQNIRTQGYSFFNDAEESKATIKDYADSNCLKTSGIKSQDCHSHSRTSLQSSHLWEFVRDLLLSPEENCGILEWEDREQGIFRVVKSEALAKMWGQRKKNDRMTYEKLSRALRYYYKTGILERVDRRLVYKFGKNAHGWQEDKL
# Summary of the method: as §1
Sequence,binding signal (ETV5),binding signal (SPIC),binding signal (ELF4),binding signal (ELK4),binding signal (ETV2),binding signal (ELF3),binding signal (ETV1),binding signal (ERF),binding signal (ETS2),binding signal (SPDEF),binding signal (ETV7),binding signal (ETV3),binding signal (ETV6),binding signal (FEV),binding signal (ETV3L),binding signal (ELF5)
GCAATA,"1.07 fold enrichment (6-mer frequency, TF over GST control)","1.16 fold enrichment (6-mer frequency, TF over GST control)","1.07 fold enrichment (6-mer frequency, TF over GST control)","1.11 fold enrichment (6-mer frequency, TF over GST control)","1.01 fold enrichment (6-mer frequency, TF over GST control)","1.09 fold enrichment (6-mer frequency, TF over GST control)","1.07 fold enrichment (6-mer frequency, TF over GST control)","1.03 fold enrichment (6-mer frequency, TF over GST control)","1.04 fold enrichment (6-mer frequency, TF over GST control)","1.04 fold enrichment (6-mer frequency, TF over GST control)","1.08 fold enrichment (6-mer frequency, TF over GST control)","1.04 fold enrichment (6-mer frequency, TF over GST control)","1.03 fold enrichment (6-mer frequency, TF over GST control)",,,
CATGCC,"1.13 fold enrichment (6-mer frequency, TF over GST control)","1.16 fold enrichment (6-mer frequency, TF over GST control)","1.16 fold enrichment (6-mer frequency, TF over GST control)","1.17 fold enrichment (6-mer frequency, TF over GST control)","1.08 fold enrichment (6-mer frequency, TF over GST control)","1.13 fold enrichment (6-mer frequency, TF over GST control)","1.12 fold enrichment (6-mer frequency, TF over GST control)","1.12 fold enrichment (6-mer frequency, TF over GST control)","1.05 fold enrichment (6-mer frequency, TF over GST control)","1.09 fold enrichment (6-mer frequency, TF over GST control)",,"1.22 fold enrichment (6-mer frequency, TF over GST control)","1.15 fold enrichment (6-mer frequency, TF over GST control)","1.13 fold enrichment (6-mer frequency, TF over GST control)","1 fold enrichment (6-mer frequency, TF over GST control)","1.05 fold enrichment (6-mer frequency, TF over GST control)"
CTCAGG,"1.06 fold enrichment (6-mer frequency, TF over GST control)","1.06 fold enrichment (6-mer frequency, TF over GST control)","1.07 fold enrichment (6-mer frequency, TF over GST control)","1.05 fold enrichment (6-mer frequency, TF over GST control)","1.12 fold enrichment (6-mer frequency, TF over GST control)","1.15 fold enrichment (6-mer frequency, TF over GST control)",,"1.02 fold enrichment (6-mer frequency, TF over GST control)","1.12 fold enrichment (6-mer frequency, TF over GST control)","1 fold enrichment (6-mer frequency, TF over GST control)",,"1.01 fold enrichment (6-mer frequency, TF over GST control)","1.08 fold enrichment (6-mer frequency, TF over GST control)","1.09 fold enrichment (6-mer frequency, TF over GST control)",,"1.04 fold enrichment (6-mer frequency, TF over GST control)"
